Laboratory results: PubChem BioAssay (Tox21)
Inconclusive results are not listed. Activity calls are given as the source filed them. The call rests on the fitted dose curve.

Assay: qHTS assay to identify small molecule agonists of the hypoxia (HIF-1) signaling pathway - cell viability counter screen (AID 1224844); further: nearly all actives have a fitted effect of over 50% in size
Details: HRE-bla ME-180 viability, CellTiter-Glo luminescence, 17 h; series mostly up to 76.8 µM; activity change, negative = cytotoxicity: at the top concentration
Summary of the method: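 Multiplexed with the HRE beta-lactamase assay, this viability read used CellTiter-Glo luminescence (30 min, RT) on HRE-bla ME-180 cells treated 17 hrs with compounds in 0.5% dialyzed FBS medium.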
On the % scale 0 is the no-effect control and ±100 the full control effect.

| SMILES | activity change, negative = cytotoxicity |
| --- | --- |
| NC(=O)c1ccncc1 | -0.326% (inactive) |
| CO[C@]1(NC(=O)CSC(F)F)C(=O)N2C(C(=O)O)=C(CSc3nnnn3CCO)CO[C@H]21 | 0.52% [at 35.3 µM] (inactive) |
| CCCCN(CCN(CCCC)C(=O)N1CCOCC1)C(=O)N1CCOCC1 | 17.2% [at 35.3 µM] (inactive) |
| O=C1CCCCCCCCCCOCCCCO1 | -0.286% (inactive) |
| C=C(C)C(=O)OCCOCCOC(=O)C(=C)C | -0.353% (inactive) |
| COC(=O)C1=C(C)NC(C)=C(C(=O)O[C@@H]2CCCN(Cc3ccccc3)C2)[C@@H]1c1cccc([N+](=O)[O-])c1 | 24.6% [at 35.3 µM] (inactive) |
| CCCCCC[C@@H](O)C/C=C\CCCCCCCC(=O)OCC(O)CO (stereo partly specified) | -13% (inactive) |
| Cc1c(C)c2c(c(C)c1OC(=O)CCC(=O)OCCO)CC[C@@](C)(CCC[C@H](C)CCC[C@H](C)CCCC(C)C)O2 | -0.0259% [at 35.3 µM] (inactive) |
| O=C(Cn1ccnc1[N+](=O)[O-])NCCO | 4.13% [at 35.3 µM] (inactive) |
| Cc1ccccc1S | 0.0688% [at 35.3 µM] (inactive) |
| CC[N+](CC)(CCNC(=O)C(=O)NCC[N+](CC)(CC)Cc1ccccc1Cl)Cc1ccccc1Cl | 3.37% [at 35.3 µM] (inactive) |
| C=C1CCC2CC1C2(C)C (stereo unspecified) | -0.646% (inactive) |
| CCCCCCC(C)(C)C(=O)O | 5.95% (inactive) |
| Cc1ccc(C(C)(C)O)cc1 | 3.01% (inactive) |
| CCCCCC#CC(=O)OC | 8.09% (inactive) |
| CCCCCCCC/C=C\CCCCCCCCO | 10.1% (inactive) |
